A1 inh – A1 inhibition | MEF A1-2A-BIM cells, caspase-Glo luminescence, 3 h; percent of clofoctol signal, DMSO as zero | caspase activation, % (concentration not given with the values) | actives 0.51% (n = 21,000);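 active = most replicate scores above 10, or exactly half above 10 with mean activity above 10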;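 note: effector caspase 3 and 7 activity cleaving a DEVD luciferin substrate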
* marks the source's active call; other numbers are inactive results. The sample as a whole holds a higher share of hits than the screen did.

For Cn1c(O)c(C=NCc2ccc3c(c2)OCO3)c(=O)n(C)c1=S the results were A1 inh -1.
For COc1ccc(NC(=O)c2ccc(CN3CCS(=O)(=O)CC3)cc2)cc1 the results were A1 inh 0.
CC12CC3(C)CC(C)(C1)CC(CN=Cc1ccc(O)cc1)(C2)C3 was read as A1 inh 13*.
Screening C[C@@H]1CN([C@H](C)CO)C(=O)c2cc(NS(=O)(=O)c3cccs3)ccc2O[C@@H]1CN(C)Cc1ccc(-c2ccccc2)cc1 returned A1 inh 4.
Screening O=C(OCc1cccc(O)c1O[C@@H]1O[C@H](CO)[C@@H](O)[C@H](O)[C@H]1O)C1(O)C(=O)C2C=CC1C1C=CC(=O)C(O)(C(=O)OCc3cccc(O)c3O[C@@H]3O[C@H](CO)[C@@H](O)[C@H](O)[C@H]3O)C21 (some centres undefined) returned A1 inh 0.
CCCc1nc(N)c(C#N)c(-c2ccccc2)c1CC was read as A1 inh 1.
N#Cc1c(N)nc(SCC(=O)c2ccc3ccccc3c2)c(C#N)c1-c1cccc(F)c1 was read as A1 inh 0.
For Nc1cc(C(F)(F)F)ccc1Oc1ccc(C2CCCCC2)cc1 the results were A1 inh 11*.
`C[C@@H]1CN([C@@H](C)CO)C(=O)c2cc(N(C)C)ccc2O[C@H]1CN(C)Cc1ccncc1` gave A1 inh -1.
Cc1ccc(SCCC(=O)N2CCN(c3ncc(C(F)(F)F)cc3Cl)CC2)cc1 was read as A1 inh -1.
Screening CCCN1CCC(N2CCCC(C(=O)N(C)CCc3ccc(OC)c(OC)c3)C2)CC1 (centres undefined) returned A1 inh 1.
For C[C@@H]1CN([C@@H](C)CO)C(=O)c2cc(NC(=O)Nc3ccc(C(F)(F)F)cc3)ccc2O[C@H]1CN(C)Cc1ccc(C(F)(F)F)cc1 the results were A1 inh 0.
For COc1ccc(NC(=O)C(C)Oc2ccc3c(C)c(CCC(C)C)c(=O)oc3c2)cc1 (centres undefined) the results were A1 inh -1.
For CCOC(=O)c1ccccc1NC(=O)c1nc(-c2ccc(C)cc2)n2c1CCCCC2 the results were A1 inh 0.
`FC(F)(F)c1ccc(Oc2ccc(Oc3ccc(C(F)(F)F)cn3)cc2)nc1` gave A1 inh -1.
For C[C@H]1CN([C@@H](C)CO)C(=O)c2cc(NS(=O)(=O)c3ccc(F)cc3)ccc2O[C@@H]1CN(C)Cc1ccc(-c2ccccc2)cc1 the results were A1 inh -1.
Screening CC(=O)NCCOc1ccc(C2CCCCC2)cc1 returned A1 inh 0.
Screening N#Cc1c(C(F)(F)F)cc(-c2cccs2)nc1SCC(=O)c1ccccc1 returned A1 inh -1.
Screening CCOC(=O)c1cc(CC)sc1NC(=S)Nc1ccccc1C(F)(F)F returned A1 inh 2.
Screening COc1ccccc1C1C(C(=O)Nc2ccccc2F)=C(C)NC2=C1C(=O)CCC2 (centres undefined) returned A1 inh 0.
`C[C@@H]1CN([C@H](C)CO)C(=O)c2cc(NC(=O)c3ccncc3)ccc2O[C@@H]1CN(C)Cc1ccncc1` gave A1 inh 0.
CC(=O)NC(C)c1ccccc1 (centres undefined) was read as A1 inh 0.
For N#Cc1c(N)nc(Sc2ccc(Cl)cc2)c(C#N)c1-c1ccccc1 the results were A1 inh 42*.
For Cc1ccc(CSc2nnc(-n3c(=O)c(C#N)cc4c(=O)n5ccccc5nc43)s2)cc1 the results were A1 inh 0.
`O=S(=O)(CCSc1ccc(C(F)(F)F)cn1)c1ccc(OC(F)(F)F)cc1` gave A1 inh -1.
`C[C@H]1CN([C@@H](C)CO)C(=O)c2cc(NC(=O)Nc3ccc(F)cc3)ccc2O[C@H]1CN(C)S(=O)(=O)c1ccc(Cl)cc1` gave A1 inh 1.
Screening CCOC(=O)c1c(NC(=O)CSc2cc(C)c3ccccc3n2)sc2c1CCC2 returned A1 inh 0.
Screening Cc1noc(C)c1S(=O)(=O)Nc1ccc2c(c1)C(=O)N([C@@H](C)CO)C[C@H](C)[C@H](CN(C)Cc1ccccc1)O2 returned A1 inh -1.
`CCOC(=O)c1cc(-c2ccccc2)sc1NC(=O)CCN1CCN(CC)CC1` gave A1 inh 12*.
C[C@H](CO)N1C[C@H](C)[C@H](CN(C)Cc2ccc(-c3ccccc3)cc2)Oc2ccc(NC(=O)Cc3ccccc3)cc2C1=O was read as A1 inh 1.
Screening Oc1ccc(/C=N/c2nccs2)cc1 returned A1 inh 0.
C=CC1(C)C[C@H](OC(=O)C(C)CO)[C@H]2C(=C)C(=O)O[C@@H]2C1C(=C)CO (some centres undefined) was read as A1 inh 0.
`CCCCS(=O)CSc1nc(-c2cccs2)cc(-c2ccccc2)c1C#N` (centres undefined) gave A1 inh 0.
`CC(=O)NCCSc1nc(-c2cccs2)cc(-c2ccc(F)cc2)c1C#N` gave A1 inh 10*.
`Cc1ccc(S(=O)(=O)N(C)C[C@@H]2Oc3ccc(NS(=O)(=O)c4c(C)noc4C)cc3C(=O)N([C@H](C)CO)C[C@H]2C)cc1` gave A1 inh -1.
CC(NC(=O)CC(c1ccccc1)c1ccccc1)c1ccccc1 (centres undefined) was read as A1 inh 1.
Screening Clc1cccc(Cl)c1CN(Cc1ccccc1)c1ncnc2nc[nH]c12 returned A1 inh 2.
`C=C(C)CC1(NC(C)c2ccccc2)CCCCC1` (centres undefined) gave A1 inh 9.8*.
Screening Clc1nsnc1N1CCOCC1 returned A1 inh 0.
